# Experimental data from ChEMBL document CHEMBL1961873, “Compounds: GSK PKIS; Assays: Nanosyn kinase panel” (2012).
# How the values were obtained:
# [1] = target: Tyrosine-protein kinase SYK (Homo sapiens) (UniProt P43405); conditions: at 1 µM
# [2] = target: T1, Tyrosine-protein kinase Tec (Homo sapiens) (UniProt P42680); conditions: at 0.1 µM
# T1 sequence (whole entry): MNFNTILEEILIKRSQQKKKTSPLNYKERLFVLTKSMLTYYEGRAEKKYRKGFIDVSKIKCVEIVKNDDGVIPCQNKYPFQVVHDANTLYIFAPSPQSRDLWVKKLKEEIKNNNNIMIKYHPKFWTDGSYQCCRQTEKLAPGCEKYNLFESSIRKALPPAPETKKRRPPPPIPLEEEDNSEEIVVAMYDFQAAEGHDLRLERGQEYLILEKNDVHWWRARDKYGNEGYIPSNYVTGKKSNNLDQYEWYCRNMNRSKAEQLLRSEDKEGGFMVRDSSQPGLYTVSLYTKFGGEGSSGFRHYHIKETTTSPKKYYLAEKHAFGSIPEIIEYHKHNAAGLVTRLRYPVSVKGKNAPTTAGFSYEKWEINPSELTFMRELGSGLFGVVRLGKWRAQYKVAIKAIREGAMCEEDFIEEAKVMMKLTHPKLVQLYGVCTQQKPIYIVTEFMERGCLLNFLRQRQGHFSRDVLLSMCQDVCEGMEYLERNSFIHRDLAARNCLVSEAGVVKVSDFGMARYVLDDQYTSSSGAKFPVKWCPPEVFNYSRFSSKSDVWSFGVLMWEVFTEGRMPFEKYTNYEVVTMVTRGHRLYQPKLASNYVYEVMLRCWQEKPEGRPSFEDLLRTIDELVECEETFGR
# [3] = target: T1, Tyrosine-protein kinase Tec (Homo sapiens); conditions: at 1 µM
# [4] = target: Angiopoietin-1 receptor (Homo sapiens) (UniProt Q02763); conditions: at 0.1 µM
# Angiopoietin-1 receptor (Homo sapiens), sequence (Q02763 whole entry): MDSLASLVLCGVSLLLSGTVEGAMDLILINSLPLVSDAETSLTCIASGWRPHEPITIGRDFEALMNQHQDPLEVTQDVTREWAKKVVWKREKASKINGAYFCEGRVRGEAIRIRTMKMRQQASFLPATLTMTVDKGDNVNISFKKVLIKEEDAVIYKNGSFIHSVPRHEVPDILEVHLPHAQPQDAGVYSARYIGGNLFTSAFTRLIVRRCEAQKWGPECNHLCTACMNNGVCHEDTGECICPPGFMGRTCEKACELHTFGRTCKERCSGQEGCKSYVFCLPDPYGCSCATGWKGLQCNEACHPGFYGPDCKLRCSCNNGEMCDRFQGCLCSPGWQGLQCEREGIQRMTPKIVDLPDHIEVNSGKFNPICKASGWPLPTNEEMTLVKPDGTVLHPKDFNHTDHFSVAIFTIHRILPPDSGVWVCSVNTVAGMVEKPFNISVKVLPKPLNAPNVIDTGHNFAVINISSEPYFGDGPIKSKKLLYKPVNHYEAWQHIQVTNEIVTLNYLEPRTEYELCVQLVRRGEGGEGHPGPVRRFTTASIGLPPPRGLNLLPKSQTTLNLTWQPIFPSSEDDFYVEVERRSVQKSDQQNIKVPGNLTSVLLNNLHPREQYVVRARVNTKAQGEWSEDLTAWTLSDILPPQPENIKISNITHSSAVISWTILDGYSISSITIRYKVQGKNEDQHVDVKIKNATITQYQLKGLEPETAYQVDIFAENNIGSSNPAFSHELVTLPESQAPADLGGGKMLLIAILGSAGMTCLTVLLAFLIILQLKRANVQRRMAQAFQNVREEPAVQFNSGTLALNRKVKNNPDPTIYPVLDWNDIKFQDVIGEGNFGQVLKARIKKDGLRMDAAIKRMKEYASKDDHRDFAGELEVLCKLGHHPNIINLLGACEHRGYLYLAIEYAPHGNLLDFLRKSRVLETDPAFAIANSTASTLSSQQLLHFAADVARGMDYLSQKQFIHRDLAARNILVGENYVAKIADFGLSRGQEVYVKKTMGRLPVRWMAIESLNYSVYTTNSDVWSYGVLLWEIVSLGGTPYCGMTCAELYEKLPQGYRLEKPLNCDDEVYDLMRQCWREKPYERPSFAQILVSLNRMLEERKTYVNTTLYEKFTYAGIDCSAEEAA
# [5] = target: Angiopoietin-1 receptor (Homo sapiens) (UniProt Q02763); conditions: at 1 µM
# [6] = target: T2, Non-receptor tyrosine-protein kinase TNK1 (Homo sapiens) (UniProt Q13470); conditions: at 0.1 µM
# T2 sequence (whole entry): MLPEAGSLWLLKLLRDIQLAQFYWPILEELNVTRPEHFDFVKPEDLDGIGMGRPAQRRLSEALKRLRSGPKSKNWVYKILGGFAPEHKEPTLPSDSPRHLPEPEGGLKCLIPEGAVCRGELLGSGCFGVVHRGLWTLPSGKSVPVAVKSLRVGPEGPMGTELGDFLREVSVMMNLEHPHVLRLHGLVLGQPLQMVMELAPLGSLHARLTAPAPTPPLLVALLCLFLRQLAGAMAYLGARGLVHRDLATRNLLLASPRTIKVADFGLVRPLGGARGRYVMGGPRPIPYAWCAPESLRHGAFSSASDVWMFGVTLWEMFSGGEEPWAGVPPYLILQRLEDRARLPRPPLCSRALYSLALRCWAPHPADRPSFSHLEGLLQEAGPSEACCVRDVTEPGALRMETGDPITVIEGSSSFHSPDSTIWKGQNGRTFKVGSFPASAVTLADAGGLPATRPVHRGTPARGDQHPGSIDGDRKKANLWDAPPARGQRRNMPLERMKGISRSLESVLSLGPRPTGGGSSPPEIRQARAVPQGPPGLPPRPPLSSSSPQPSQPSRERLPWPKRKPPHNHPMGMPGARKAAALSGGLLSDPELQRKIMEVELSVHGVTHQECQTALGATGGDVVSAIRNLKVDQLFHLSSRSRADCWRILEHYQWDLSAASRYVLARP
# [7] = target: T2, Non-receptor tyrosine-protein kinase TNK1 (Homo sapiens); conditions: at 1 µM
# [8] = target: Activated CDC42 kinase 1 (Homo sapiens) (UniProt Q07912); conditions: at 0.1 µM
# Activated CDC42 kinase 1 (Homo sapiens), sequence (Q07912 whole entry, looked up): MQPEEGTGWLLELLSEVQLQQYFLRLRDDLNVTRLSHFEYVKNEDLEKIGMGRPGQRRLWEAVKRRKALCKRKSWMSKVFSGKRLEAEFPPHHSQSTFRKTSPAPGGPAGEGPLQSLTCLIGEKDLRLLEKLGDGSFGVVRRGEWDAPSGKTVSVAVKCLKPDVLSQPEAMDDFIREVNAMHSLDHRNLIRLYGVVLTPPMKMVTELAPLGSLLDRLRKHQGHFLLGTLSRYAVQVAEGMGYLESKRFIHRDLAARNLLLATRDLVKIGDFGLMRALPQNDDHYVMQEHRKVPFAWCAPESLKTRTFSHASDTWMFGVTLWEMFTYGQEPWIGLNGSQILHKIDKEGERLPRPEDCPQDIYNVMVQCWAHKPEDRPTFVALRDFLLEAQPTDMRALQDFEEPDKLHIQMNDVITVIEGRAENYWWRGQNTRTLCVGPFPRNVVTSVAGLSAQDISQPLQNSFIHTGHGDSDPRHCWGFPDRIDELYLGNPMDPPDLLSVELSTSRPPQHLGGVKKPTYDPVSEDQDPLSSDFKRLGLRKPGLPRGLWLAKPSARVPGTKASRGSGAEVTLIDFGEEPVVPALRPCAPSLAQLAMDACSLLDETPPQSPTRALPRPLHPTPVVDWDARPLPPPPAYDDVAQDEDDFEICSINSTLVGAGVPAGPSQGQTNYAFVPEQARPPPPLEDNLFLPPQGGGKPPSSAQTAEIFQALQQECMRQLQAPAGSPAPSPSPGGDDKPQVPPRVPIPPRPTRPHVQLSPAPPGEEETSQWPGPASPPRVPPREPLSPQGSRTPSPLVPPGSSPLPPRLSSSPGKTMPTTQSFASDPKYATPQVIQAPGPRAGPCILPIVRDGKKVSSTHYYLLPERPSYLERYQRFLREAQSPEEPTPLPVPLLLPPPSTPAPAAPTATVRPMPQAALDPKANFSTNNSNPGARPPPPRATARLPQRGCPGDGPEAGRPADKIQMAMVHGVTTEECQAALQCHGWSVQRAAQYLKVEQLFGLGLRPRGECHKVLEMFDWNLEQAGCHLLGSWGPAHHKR
# [9] = target: Activated CDC42 kinase 1 (Homo sapiens) (UniProt Q07912); conditions: at 1 µM
# [10] = target: High affinity nerve growth factor receptor (Homo sapiens) (UniProt P04629); conditions: at 0.1 µM
# High affinity nerve growth factor receptor (Homo sapiens), sequence (P04629 33-796 limits assumed): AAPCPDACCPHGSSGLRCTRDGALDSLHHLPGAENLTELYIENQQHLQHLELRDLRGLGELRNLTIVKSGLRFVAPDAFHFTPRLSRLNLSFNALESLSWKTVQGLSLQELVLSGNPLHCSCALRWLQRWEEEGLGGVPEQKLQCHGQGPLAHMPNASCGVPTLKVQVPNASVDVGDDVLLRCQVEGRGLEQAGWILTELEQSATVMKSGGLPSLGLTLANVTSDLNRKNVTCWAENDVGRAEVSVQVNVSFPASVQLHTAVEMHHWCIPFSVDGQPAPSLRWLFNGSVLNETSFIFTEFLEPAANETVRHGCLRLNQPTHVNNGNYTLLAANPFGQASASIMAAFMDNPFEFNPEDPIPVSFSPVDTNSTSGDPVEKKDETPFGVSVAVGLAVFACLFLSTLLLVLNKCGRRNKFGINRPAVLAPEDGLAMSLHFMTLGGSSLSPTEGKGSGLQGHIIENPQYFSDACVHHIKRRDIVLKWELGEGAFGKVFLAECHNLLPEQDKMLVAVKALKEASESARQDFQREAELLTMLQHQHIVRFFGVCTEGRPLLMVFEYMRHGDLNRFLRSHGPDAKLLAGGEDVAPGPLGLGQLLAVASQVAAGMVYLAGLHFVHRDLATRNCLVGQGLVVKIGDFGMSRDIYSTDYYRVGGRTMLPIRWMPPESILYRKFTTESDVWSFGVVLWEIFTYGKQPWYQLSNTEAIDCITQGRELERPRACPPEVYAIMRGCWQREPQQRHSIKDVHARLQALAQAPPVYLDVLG
# [11] = target: High affinity nerve growth factor receptor (Homo sapiens) (UniProt P04629); conditions: at 1 µM
# [12] = target: BDNF/NT-3 growth factors receptor (Homo sapiens) (UniProt Q16620); conditions: at 0.1 µM
# [13] = target: BDNF/NT-3 growth factors receptor (Homo sapiens) (UniProt Q16620); conditions: at 1 µM
# [14] = target: NT-3 growth factor receptor (Homo sapiens) (UniProt Q16288); conditions: at 0.1 µM
# NT-3 growth factor receptor (Homo sapiens), sequence (Q16288 32-839 limits assumed): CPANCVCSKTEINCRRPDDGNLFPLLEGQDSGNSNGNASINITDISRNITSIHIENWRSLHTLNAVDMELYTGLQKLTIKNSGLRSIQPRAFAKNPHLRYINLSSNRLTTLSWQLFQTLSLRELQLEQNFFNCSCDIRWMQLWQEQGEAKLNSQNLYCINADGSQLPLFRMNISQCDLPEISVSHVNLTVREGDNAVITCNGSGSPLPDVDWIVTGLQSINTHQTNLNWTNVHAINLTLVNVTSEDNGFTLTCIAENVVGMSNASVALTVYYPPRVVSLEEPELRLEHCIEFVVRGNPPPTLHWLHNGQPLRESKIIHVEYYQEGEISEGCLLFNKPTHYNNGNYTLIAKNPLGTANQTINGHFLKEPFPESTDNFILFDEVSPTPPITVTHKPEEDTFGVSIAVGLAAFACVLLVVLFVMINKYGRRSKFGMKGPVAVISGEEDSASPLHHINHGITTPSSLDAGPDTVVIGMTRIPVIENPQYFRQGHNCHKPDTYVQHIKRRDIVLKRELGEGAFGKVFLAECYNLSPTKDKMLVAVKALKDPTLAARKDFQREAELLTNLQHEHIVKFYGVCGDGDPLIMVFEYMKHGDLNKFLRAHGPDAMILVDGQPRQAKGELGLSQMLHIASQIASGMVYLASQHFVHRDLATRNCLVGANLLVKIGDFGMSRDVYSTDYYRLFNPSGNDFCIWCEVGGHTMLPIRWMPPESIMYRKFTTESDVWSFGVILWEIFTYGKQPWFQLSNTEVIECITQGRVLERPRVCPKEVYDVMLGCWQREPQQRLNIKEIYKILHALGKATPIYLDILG
# [15] = target: NT-3 growth factor receptor (Homo sapiens) (UniProt Q16288); conditions: at 1 µM
# [16] = target: T3, Tyrosine-protein kinase TXK (Homo sapiens) (UniProt P42681); conditions: at 0.1 µM
# T3 sequence (whole entry): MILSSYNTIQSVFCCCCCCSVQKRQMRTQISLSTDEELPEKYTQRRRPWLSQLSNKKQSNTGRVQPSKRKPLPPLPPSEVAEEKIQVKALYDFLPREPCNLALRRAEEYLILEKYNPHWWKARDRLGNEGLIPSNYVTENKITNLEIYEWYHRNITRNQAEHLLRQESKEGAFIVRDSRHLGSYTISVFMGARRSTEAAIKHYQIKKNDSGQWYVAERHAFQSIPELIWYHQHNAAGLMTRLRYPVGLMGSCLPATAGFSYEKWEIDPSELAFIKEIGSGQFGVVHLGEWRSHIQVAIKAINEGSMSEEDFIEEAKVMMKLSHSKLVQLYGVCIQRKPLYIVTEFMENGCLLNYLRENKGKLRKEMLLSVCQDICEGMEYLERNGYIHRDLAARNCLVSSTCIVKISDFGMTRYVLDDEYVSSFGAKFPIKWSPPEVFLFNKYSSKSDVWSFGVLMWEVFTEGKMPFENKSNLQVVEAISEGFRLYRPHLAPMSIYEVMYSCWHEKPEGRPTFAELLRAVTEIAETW
# [17] = target: T3, Tyrosine-protein kinase TXK (Homo sapiens); conditions: at 1 µM
# [18] = target: Non-receptor tyrosine-protein kinase TYK2 (Homo sapiens) (UniProt P29597); conditions: at 0.1 µM;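 also: each value is a mean of the inhibition readings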
# Non-receptor tyrosine-protein kinase TYK2 (Homo sapiens), sequence (P29597 whole entry): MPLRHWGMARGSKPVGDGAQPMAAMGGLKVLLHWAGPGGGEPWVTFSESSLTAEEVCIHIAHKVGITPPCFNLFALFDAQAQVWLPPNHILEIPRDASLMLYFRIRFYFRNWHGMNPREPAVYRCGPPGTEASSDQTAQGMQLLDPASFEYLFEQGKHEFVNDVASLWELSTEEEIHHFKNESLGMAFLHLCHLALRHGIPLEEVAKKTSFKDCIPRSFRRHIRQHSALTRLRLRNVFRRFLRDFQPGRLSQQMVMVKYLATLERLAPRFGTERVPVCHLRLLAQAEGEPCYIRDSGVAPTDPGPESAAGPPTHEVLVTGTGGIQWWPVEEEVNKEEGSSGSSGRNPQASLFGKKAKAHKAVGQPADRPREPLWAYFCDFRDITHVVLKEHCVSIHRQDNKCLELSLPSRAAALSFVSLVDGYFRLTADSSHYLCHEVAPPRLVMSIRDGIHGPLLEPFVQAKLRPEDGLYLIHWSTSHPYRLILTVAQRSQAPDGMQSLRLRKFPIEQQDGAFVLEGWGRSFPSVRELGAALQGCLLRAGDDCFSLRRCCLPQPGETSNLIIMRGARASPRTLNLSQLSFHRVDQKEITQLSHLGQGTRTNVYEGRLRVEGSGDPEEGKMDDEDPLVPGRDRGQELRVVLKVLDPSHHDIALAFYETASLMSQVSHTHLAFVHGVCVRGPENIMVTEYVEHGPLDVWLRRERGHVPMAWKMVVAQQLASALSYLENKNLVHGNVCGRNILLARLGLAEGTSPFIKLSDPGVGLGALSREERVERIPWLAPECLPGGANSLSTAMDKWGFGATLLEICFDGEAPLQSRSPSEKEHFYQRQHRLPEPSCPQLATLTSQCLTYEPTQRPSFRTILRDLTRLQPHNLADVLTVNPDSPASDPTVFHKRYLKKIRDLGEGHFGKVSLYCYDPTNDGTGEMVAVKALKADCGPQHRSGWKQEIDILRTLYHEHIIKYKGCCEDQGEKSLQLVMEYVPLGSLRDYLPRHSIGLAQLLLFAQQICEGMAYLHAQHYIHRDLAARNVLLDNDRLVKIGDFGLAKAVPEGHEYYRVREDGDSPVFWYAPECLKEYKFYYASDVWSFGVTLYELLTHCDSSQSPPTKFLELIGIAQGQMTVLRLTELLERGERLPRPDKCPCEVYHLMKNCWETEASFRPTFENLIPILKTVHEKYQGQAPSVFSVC
# [19] = target: T4, Dual specificity protein kinase TTK (Homo sapiens) (UniProt P33981); conditions: at 1 µM;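 also: reported figures are mean TTK inhibition at 1 µM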
# T4 sequence (whole entry): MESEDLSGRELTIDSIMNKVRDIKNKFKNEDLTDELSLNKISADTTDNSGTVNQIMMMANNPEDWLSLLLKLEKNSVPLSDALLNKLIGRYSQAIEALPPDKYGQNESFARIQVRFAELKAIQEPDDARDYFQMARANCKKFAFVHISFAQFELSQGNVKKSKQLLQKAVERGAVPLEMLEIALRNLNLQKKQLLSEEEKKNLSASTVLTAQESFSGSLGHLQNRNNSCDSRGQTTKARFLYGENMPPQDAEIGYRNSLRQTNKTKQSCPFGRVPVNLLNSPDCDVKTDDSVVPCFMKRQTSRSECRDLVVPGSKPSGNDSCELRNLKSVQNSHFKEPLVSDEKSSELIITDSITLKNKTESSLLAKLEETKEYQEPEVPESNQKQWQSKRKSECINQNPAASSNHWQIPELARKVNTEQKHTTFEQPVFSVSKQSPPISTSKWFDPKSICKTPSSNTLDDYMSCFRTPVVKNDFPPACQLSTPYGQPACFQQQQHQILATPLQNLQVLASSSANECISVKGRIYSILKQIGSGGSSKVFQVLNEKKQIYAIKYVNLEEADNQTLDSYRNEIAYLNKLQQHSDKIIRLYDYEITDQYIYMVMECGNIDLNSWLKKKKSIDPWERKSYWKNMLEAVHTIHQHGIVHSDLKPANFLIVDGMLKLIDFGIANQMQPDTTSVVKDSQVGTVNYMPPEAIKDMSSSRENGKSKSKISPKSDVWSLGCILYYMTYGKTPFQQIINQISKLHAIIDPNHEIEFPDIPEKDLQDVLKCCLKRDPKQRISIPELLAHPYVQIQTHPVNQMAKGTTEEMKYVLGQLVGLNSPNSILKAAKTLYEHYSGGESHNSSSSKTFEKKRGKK
# [20] = target: T5, Aurora kinase A (Homo sapiens) (UniProt O14965); conditions: at 0.1 µM;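 also: each reported value is a mean percent inhibition of Aurora-A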
# T5 sequence (whole entry): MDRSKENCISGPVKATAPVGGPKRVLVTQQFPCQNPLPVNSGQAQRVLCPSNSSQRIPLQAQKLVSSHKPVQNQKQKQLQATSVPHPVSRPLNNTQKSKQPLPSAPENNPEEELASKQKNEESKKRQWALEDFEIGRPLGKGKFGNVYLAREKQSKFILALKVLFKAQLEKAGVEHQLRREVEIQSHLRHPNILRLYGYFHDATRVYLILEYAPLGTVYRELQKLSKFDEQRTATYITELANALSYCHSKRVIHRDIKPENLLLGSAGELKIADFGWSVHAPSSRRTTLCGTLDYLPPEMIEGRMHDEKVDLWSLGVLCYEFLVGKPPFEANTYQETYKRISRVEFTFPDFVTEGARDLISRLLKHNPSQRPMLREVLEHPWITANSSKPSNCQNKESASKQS
Compound,inhibition [1] [%],inhibition [2] [%],inhibition [3] [%],inhibition [4] [%],inhibition [5] [%],inhibition [6] [%],inhibition [7] [%],inhibition [8] [%],inhibition [9] [%],inhibition [10] [%],inhibition [11] [%],inhibition [12] [%],inhibition [13] [%],inhibition [14] [%],inhibition [15] [%],inhibition [16] [%],inhibition [17] [%],inhibition [18] [%],inhibition [19] [%],inhibition [20] [%]
O=C1Nc2ccc(-c3cccnc3)cc2C1=Cc1cc(Br)c(O)c(Br)c1,-2.96,3.68,8.99,1.2,2.63,52.5,80.6,1.09,3.05,4.7,12.8,2.93,12.2,4.91,24.1,2.22,6.14,0.81,7.48,15.5
CCn1c(-c2nonc2N)nc2c(C#CC(C)(C)O)nc(OCCNC)cc21,0.91,5.49,3.22,2.67,6.8,0.64,3.22,0.83,1.43,3.54,6.23,3.15,3.59,1.5,2.5,3.81,2.46,-0.47,9.85,1.75
CN(C)C(=O)O[C@H]1CN[C@H](C#Cc2cc3ncnc(Nc4ccc(OCc5cccc(F)c5)c(Cl)c4)c3s2)C1,-0.76,3.98,6.52,2.98,5.32,1.02,12,1.42,1.79,2.9,0.1,1.92,2.03,1.38,2.78,2.86,4.84,-7.95,6.07,1.25
Cc1ccc2c(-c3ccnc(Nc4ccc5c(c4)OCCO5)n3)c(-c3ccc(C(F)(F)F)cc3)nn2n1,-4.13,-0.12,3.34,-0.68,6.26,-0.74,2.22,-0.07,0.6,-1.98,-4.22,-1.22,0.09,3.63,-0.97,-1.11,2.6,-0.28,4.26,3.93
NC(=O)c1sc(-n2cnc3ccccc32)cc1OCc1ccccc1Br,-0.37,4.6,4.76,2,6.42,2.8,18.9,0.68,1.87,1.54,5.34,3.05,4.07,1.79,3.41,3.34,5.57,-1.33,13,3.86
COc1cccc(-n2ncc3c(N/N=C/c4ccc(C)cc4)ncnc32)c1,0.76,6.46,5.78,4.38,5.1,4.86,9.73,0.47,5.39,9.62,5.28,3.97,5.08,3.96,2.64,7.7,7.5,-1.37,19.1,3.98
Cc1ccc2c(c1)/C(=N/Nc1ccc(S(N)(=O)=O)cc1)C(=O)N2,-2.83,1.52,4.33,-0.15,2.63,-2.23,3.63,-0.48,-0.62,-1.8,11.8,3.81,31.2,4.95,39.2,1.24,3.92,1.2,33.2,2.87
